# Screening data as filed in PubChem.
# An excerpt weighted towards active compounds, which were near 1.8% of everything screened.
# TLR9-MyD88 inh: inhibitors of human TLR9-MyD88 binding; inhibition, % at 4.98 µM; 340,000 compounds, 0.21% hits; CHO BLA complementation TLR9-MyD88, CCF4 FRET ratio;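 active = inhibition above the mean over all tested compounds plus 3 SD, cut at about 21% in these data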
# HTR2A ag: agonists of mouse serotonin 5-HT2A receptor (HTR2A); AID 624169; activation, % at 7.6 µM; 360,000 compounds, 0.66% hits; CHO-K1 mHTR2A beta-arrestin complementation, luminescence; percent of 30 µM serotonin response;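 active = activation above a run cutoff, the mean activation of all tested compounds plus 3 SD, cut at about 14% in these data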
# Rtt109 HAT inh: blocks Candida albicans Rtt109/Vps75 acetyltransferase activity; purified Rtt109/Vps75, ThioGlo CoA-SH fluorescence, 4 h; inhibition, % at 34.9 µM; 330,000 compounds, 0.16% hits; AID 540336;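 active = inhibition of at least 50% in every replicate; inconclusive = best replicate reaches 50% inhibition but some replicates fall short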
# Target sequence (Q5AAJ8 whole entry, looked up): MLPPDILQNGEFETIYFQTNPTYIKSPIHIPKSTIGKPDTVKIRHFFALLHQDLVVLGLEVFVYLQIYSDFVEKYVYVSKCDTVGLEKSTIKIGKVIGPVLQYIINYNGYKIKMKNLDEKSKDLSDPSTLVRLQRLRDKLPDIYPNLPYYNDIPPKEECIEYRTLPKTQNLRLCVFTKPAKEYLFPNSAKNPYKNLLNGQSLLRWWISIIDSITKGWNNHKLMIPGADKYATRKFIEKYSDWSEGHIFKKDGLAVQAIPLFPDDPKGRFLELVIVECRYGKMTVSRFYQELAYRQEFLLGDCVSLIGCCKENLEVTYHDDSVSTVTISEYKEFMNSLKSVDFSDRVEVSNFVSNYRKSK
# LANA-H2A inh: blocks KSHV LANA binding to histone H2A/H2B | Q9QR71 | cell-free LANA-H2A/H2B peptide, fluorescence polarization | inhibition, % (test concentration not listed) | 320,000 compounds, 0.6% hits | AID 2629; in the data active = inhibition mostly above about 10%, no sharp cut-off; inactive = mostly below about 6.7%
# NOD2 RIPK2 PPI: NOD2-RIPK2 protein interaction inhibition; O43353; 360,000 compounds, 0.38% hits; inhibition, % at 4.98 µM; CHO BLA complementation NOD2-RIPK2, CCF4 ratio; in the data active = inhibition above about 21%
# TLR4-MyD88 BLA: blocks binding of human TLR4 to MyD88; HeLa CL3-4 TLR4/MyD88 BLA complementation, FRET ratio; inhibition, % at 8.4 µM; 200,000 compounds, 0.18% hits; in the data active = inhibition above about 25%
# MOR ag counter: counter-screen for mouse HTR2A agonists: human mu opioid receptor agonists. shares compounds with HTR2A ag. U2OS OPRM1 beta-arrestin PathHunter, luminescence; DMSO 0%, DAMGO 9.3 µM 100%. 2,300 compounds, 5.3% hits. activation, % at 9.3 µM;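 active = mean activation above the mean of DMSO-only wells plus 3 SD, cut at about 0.5% in these data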
# m5-HT2A ag conf: confirmation of mouse HTR2A serotonin receptor agonists. CHO-K1 PathHunter beta-arrestin recruitment, luminescence; DMSO 0%, 30 µM serotonin 100%. activation, % at 7.6 µM. 2,300 compounds, 19% hits. shares compounds with HTR2A ag;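 active = mean activation across triplicates above the hit threshold derived in the original primary screen, cut at about 15% in these data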
# NOD2-RIPK2 conf: NOD2-RIPK2 interaction inhibition confirmed; inhibition, % at 4.98 µM; CHO cells, NOD2-RIPK2 BLA complementation, CCF4 FRET; shares compounds with NOD2 RIPK2 PPI; 1,200 compounds, 70% hits;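 active = mean inhibition across replicates above a set limit taken from the earlier primary screen, cut at about 21% in these data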
# BLA counter: hits BLA reporter in NOD2-RIPK2 inhibitor counterscreen | shares compounds with NOD2 RIPK2 PPI | CHO BLA reporter, CCF4 FRET ratio | inhibition, % at 4.98 µM | 1,200 compounds, 57% hits;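 active = mean inhibition above the low-control mean inhibition plus three low-control SD, cut at about 11% in these data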
# Numbers stand for hits; – = inactive; ? = inconclusive; · = not tested or not shown.
SMILES,TLR9-MyD88 inh,HTR2A ag,Rtt109 HAT inh,LANA-H2A inh,NOD2 RIPK2 PPI,TLR4-MyD88 BLA,NOD2-RIPK2 conf,BLA counter,others
O=C(NCc1ccccc1)C(C1CC1)n1c(=O)c(-c2cc3ccccc3[nH]2)nc2ccccc21 (stereo unspecified),·,15,·,·,45,·,42,64,MOR ag counter=–;m5-HT2A ag conf=–
COc1ccc(-c2cc(-c3nc4ccccn4c3NCc3ccccc3)ccc2OC)cc1,–,33,–,–,29,·,–,–,MOR ag counter=1.4;m5-HT2A ag conf=29
COc1cc(NC(=O)Nc2nc(C(N)CCc3ccccc3)cs2)cc(OC)c1OC (stereo unspecified),·,–,·,·,–,·,·,·,
CCOc1ccccc1NC(=O)c1cccc(NC2=NC3CS(=O)(=O)CC3S2)c1 (stereo unspecified),–,15.4,–,–,–,·,·,·,MOR ag counter=–;m5-HT2A ag conf=–
COc1ccc2c(CN3CCN(Cc4ccccc4)CC3)cc(=O)oc2c1,–,–,·,·,–,·,·,·,
COc1ccc(NC(=O)CSc2nc3ccccc3c(=O)n2CCCN2CCOCC2)c(OC)c1,–,39,–,–,–,–,·,·,MOR ag counter=–;m5-HT2A ag conf=–
O=C(C=C=Nc1ccccc1)C(=O)N=C=Cc1ccccc1,–,–,–,–,28,·,–,–,
O=C(Nc1ccccc1)C1=C[C@@H](c2ccc(C(F)(F)F)cc2)C[C@@H](OCc2ccc(CO)cc2)O1,–,–,–,–,22,–,–,–,
CCCNC(=O)N(C)C[C@H]1Oc2ncc(C#CCc3ccccc3)cc2C(=O)N([C@H](C)CO)C[C@H]1C,–,–,·,·,–,·,·,·,
O=C1C=C(c2ccccc2)C(=O)N1Nc1ccccc1,–,–,–,–,49,–,78,–,
Cc1cc2[nH]c3c4ccccc4nc(C)c3c2cc1C,–,–,–,·,21,·,26,–,
O=C1/C(=C\c2cccc(O)c2O)SC(=S)N1Cc1ccccc1,–,–,–,–,–,·,·,·,
CN(C1CCCC1)C1CCN(C(=O)CNC(=O)/C=C/c2ccccc2)CC1,–,–,–,–,–,–,·,·,
COc1ccc(S(=O)(=O)N2CCC(C(=O)N[C@H](C(=O)NCc3ccncc3)C(C)C)CC2)cc1,–,–,–,–,–,·,·,·,
COc1ccc(CC(=O)OCC(=O)NC2CCCCC2)cc1OC,–,20,–,–,–,·,·,·,MOR ag counter=–;m5-HT2A ag conf=–
Cc1ccc(N2C(=O)C(Cl)=C(N3CCN(C)CC3)C2=O)c(C)c1,–,–,?,–,–,–,·,·,
Cc1ccc(NC(=O)C2(C)CCN2C(=O)Cc2ccccc2Cl)cc1C (stereo unspecified),·,–,·,·,–,·,·,·,
CNc1c2cccc(C)c2nc2c(C(=O)NCCN(C)C)cccc12,–,–,–,·,40.8,·,58.0,28.6,
COc1cc2c3nnc(-c4ccc(F)cc4)c-3cn(Cc3ccccc3)c2cc1OC,–,25,–,–,67,–,66,66,MOR ag counter=–;m5-HT2A ag conf=–
N#CC(=C1C=CC(=NO)C(Cl)=C1)c1ccc(Cl)cc1,–,–,–,·,42,·,26,23,
O=c1[nH]c2ccccc2c(O)c1-[n+]1ccccc1,–,–,–,–,–,·,·,·,
COc1ccc(CNc2ccc(C)c(C)c2)cc1,–,–,–,–,–,–,·,·,
COc1cccc(C(=O)NCC(C)(C)SCc2ccc(F)cc2)c1,–,–,·,–,–,·,·,·,
FC(F)(F)c1ccccc1-c1ccc2nncn2c1,·,–,·,·,23,·,–,–,
CCCCCc1ccc(OCCCC[n+]2ccccc2)c(CCCCC)c1,–,–,?,–,–,–,·,·,
SMILES,TLR9-MyD88 inh,HTR2A ag,Rtt109 HAT inh,LANA-H2A inh,NOD2 RIPK2 PPI,TLR4-MyD88 BLA,NOD2-RIPK2 conf,BLA counter,others
O=C(CN1CCN(Cc2ccccc2)CC1)NCc1ccc(Cl)cc1,–,–,–,–,–,·,·,·,
CCN1/C(=C/C=C/C=C/c2sc3ccccc3[n+]2CC)Sc2ccccc21,·,·,·,–,·,–,·,·,
Cc1cn([C@H]2C[C@H](O)[C@@H](/C=C/C(=O)NCCN3CCCCC3)O2)c(=O)[nH]c1=O,·,–,·,·,61.4,·,–,–,
C[C@@H]1CN([C@H](C)CO)C(=O)CCCn2cc(nn2)CO[C@H]1CN(C)C(=O)Nc1cccc(C(F)(F)F)c1,–,–,·,·,–,·,·,·,
Cc1cc(S(=O)(=O)c2ccc(Cl)cc2)nc(S(=O)(=O)c2ccc(Cl)cc2)c1C#N,–,–,·,·,50.4,·,68.3,17.9,
O=C(NCc1ccccc1)C(c1cc2ccccc2o1)n1c(=O)c(-c2cc3ccccc3[nH]2)nc2ccccc21 (stereo unspecified),·,–,·,·,51,·,46,67,
CCCCOCCCNC(=O)C[C@@H]1C[C@@]2(C(=O)OC)CC(C)(C)CC=C2N(Cc2cccc3ccccc23)C1=O,·,–,·,·,–,·,·,·,
COC(=O)c1cccc(N2CCCC2=O)c1,–,–,–,–,–,·,·,·,
C#CCn1c(-c2cccs2)nc2ccccc21,–,22,–,–,–,–,·,·,MOR ag counter=–;m5-HT2A ag conf=–
Cn1nc(C(C)(C)C)cc1C(=O)N1CCCCC1c1cc(C(=O)NCc2cccnc2)no1 (stereo unspecified),·,15,·,·,–,·,·,·,MOR ag counter=–;m5-HT2A ag conf=–
COc1ccc(Nc2nc3cc(C)ccc3cc2C#N)cc1,–,–,–,–,21.2,·,–,16.8,
CC(C)c1ccc(NC(=O)CN2C(=O)NC(C)(C3CC3)C2=O)cc1 (stereo unspecified),–,–,–,–,–,·,·,·,
CC(=O)NC(c1ccc(F)c(F)c1)c1nc(-c2ccccc2)cs1 (stereo unspecified),·,–,·,·,–,·,·,·,
C=CCOc1cccc(C(=O)/C=C2/C(=O)Nc3ccccc32)c1,–,–,–,–,41,·,39,–,
Cc1cc(C)c(C#N)c(OCC2CCCO2)n1 (stereo unspecified),·,15,·,·,–,·,·,·,MOR ag counter=–;m5-HT2A ag conf=–
Nc1ccc2c(c1)N1CCN=C1S2,–,–,–,–,–,–,·,·,
